Laboratory results published in PubChem BioAssay (NCATS).
“And” between values parts separate entries of the source, which are not always exact repeats. Equal values may be shown once. Inconclusive results are not listed. Where a call stands in place of a potency, no number is given. The source made the active and inactive calls. The call rests on the fitted dose curve; in most records, active means well fitted inhibition curve with a large enough effect; inconclusive means small, poorly fitted or top-dose-only effect; inactive means flat fitted curve, though single readings scatter.

test system: CP252; assay: qHTS profiling for inhibitors of Plasmodium falciparum proliferation (AID 504749); further: nearly all actives have a fitted effect of over 60% in size; conditions: P. falciparum in erythrocytes, SYBR Green DNA, 72 h; series mostly up to 28.7 µM
Procedure, shortened: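 SYBR Green fluorescence (ex 485 nm, em 535 nm) reports parasite DNA after 72 h compound exposure of infected red cells at 0.3% parasitemia, 2.5% hematocrit; signal normalized to 0.29 uM artemisinin and vehicle wells.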
Potency means the concentration at half of the fitted maximal effect.

| SMILES | Potency |
| --- | --- |
| CCC1(c2ccccc2)CCC(=O)NC1=O (stereo unspecified) | inactive |
| C[N+]1(CCC(C(N)=O)(c2ccccc2)c2ccccc2)CCCCC1 | inactive |
| CCC(=O)O[C@H]1CC[C@H]2[C@@H]3CCC4=CC(=O)CC[C@]4(C)[C@H]3CC[C@]12C | inactive |
| OC(c1ccccc1)(c1ccccc1)C1CCNCC1 | inactive |
| CC(C)[N+](C)(CCC(C(N)=O)(c1ccccc1)c1ccccc1)C(C)C | inactive |
| Cc1ncc2n1-c1ccc(Cl)cc1C(c1ccccc1F)=NC2 | inactive |
| Cc1ccc(N=CN(C)C=Nc2ccc(C)cc2C)c(C)c1 | inactive |
| CC(C)NCC(O)c1ccc(N)c(C#N)c1 (stereo unspecified) | inactive |
| CNC(=O)Oc1cccc2ccccc12 | inactive |
| CCNc1nc(Cl)nc(NCC)n1 | inactive |
| CC[n+]1c(-c2ccccc2)c2cc(N)ccc2c2ccc(N)cc21 | 100 nM (active) and 282 nM (active) |
| CCCCCCCCCCCC[N+](C)(C)CCOc1ccccc1 | 7.94 µM (active) |
| CCOC(=O)NC(O)C(Cl)(Cl)Cl (stereo unspecified) | inactive |
| CCN(Cc1ccc(Cl)nc1)/C(=C/[N+](=O)[O-])NC | inactive |
| C[C@H]1C(=O)O[C@@H]2CCN3CC=C(COC(=O)[C@](C)(O)[C@]1(C)O)[C@H]23 | inactive |
| Oc1c(Br)cc(Br)cc1Br | inactive |

| SMILES | Potency |
| --- | --- |
| C[C@]12CC[C@H]3[C@@H](CC=C4C[C@@H](O)CC[C@@]43C)[C@@H]1CC[C@@H]2O | inactive |
| COP(=O)(OC)C(O)C(Cl)(Cl)Cl (stereo unspecified) | inactive |
| CCN(CC)C(C)C(=O)c1ccccc1 (stereo unspecified) | inactive |
| COP(=O)(OC)OC=C(Cl)Cl | inactive |
| CNC(=O)NC(O)C(Cl)(Cl)Cl (stereo unspecified) | inactive |
| NC(=O)CN1CCCC1=O | inactive |
| CCC1(CC)C(=O)NC(=O)NC1=O | inactive |
| O=c1n(Cl)c(=O)n(Cl)c(=O)n1Cl | inactive |
| CC(C)C(Br)C(=O)NC(N)=O (stereo unspecified) | inactive |
| CN(C)C(=S)SSC(=S)N(C)C | 3.98 µM (active) |
| COP(=S)(OC)Oc1ccc(Sc2ccc(OP(=S)(OC)OC)cc2)cc1 | inactive |
| NCc1cccnc1 | inactive |
| COc1ccc(C(=O)N2CCCC2=O)cc1 | inactive |
| c1ccc2nc(N3CCNCC3)ccc2c1 | inactive |
| CC(C)(C)OC(=O)c1ncn2c1[C@@H]1CCCN1C(=O)c1c(Br)cccc1-2 | inactive |
